Results as given in ChEMBL document CHEMBL3988442, “University of Dundee, Small-Polar-MMV Screening Library” (2021).
For some assays here: Entries with a potency or affinity are not part of this list.

Experiments:
Design in all cases: scale not given: direction of the effect not stated beside the values
[1] = biological target: Protein translocase subunit SecA (Escherichia coli (strain K12)) (UniProt P10408); test: Assay to Identify E. coli SecA ATPase Inhibitors; type: functional; details: 30 µM
Sequence of Protein translocase subunit SecA (Escherichia coli (strain K12)) (P10408 whole entry): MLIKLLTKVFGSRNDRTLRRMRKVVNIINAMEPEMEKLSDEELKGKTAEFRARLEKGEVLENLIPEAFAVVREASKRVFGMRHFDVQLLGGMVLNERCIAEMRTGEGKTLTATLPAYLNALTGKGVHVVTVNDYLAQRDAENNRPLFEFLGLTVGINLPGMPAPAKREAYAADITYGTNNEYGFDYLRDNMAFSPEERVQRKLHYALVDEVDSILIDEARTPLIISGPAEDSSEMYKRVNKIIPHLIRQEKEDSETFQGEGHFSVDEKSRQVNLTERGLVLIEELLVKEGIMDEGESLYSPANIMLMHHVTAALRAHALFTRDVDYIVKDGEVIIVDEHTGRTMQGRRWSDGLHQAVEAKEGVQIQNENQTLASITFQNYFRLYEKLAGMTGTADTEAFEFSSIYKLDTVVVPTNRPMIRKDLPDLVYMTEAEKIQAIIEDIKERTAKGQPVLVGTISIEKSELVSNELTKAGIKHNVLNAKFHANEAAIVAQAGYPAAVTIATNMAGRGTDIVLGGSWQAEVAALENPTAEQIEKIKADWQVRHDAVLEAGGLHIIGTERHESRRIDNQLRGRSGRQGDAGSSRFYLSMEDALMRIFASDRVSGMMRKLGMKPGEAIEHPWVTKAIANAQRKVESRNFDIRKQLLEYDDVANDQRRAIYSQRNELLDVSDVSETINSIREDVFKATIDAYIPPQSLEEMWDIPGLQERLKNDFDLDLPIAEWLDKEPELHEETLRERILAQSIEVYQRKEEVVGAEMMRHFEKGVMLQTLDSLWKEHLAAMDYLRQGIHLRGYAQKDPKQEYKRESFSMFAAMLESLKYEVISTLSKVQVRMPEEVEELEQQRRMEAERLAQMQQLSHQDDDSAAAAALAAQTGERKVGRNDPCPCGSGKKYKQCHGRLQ

[2] = biological target: T1, Ubiquitin-activating enzyme e1, putative (Leishmania donovani (strain BPK282A1)) (UniProt E9BSI1); test: Leishmania donovani Ubiquitin Activating Enzyme (LdE1); type: functional; details: 30 µM
T1 sequence (whole entry): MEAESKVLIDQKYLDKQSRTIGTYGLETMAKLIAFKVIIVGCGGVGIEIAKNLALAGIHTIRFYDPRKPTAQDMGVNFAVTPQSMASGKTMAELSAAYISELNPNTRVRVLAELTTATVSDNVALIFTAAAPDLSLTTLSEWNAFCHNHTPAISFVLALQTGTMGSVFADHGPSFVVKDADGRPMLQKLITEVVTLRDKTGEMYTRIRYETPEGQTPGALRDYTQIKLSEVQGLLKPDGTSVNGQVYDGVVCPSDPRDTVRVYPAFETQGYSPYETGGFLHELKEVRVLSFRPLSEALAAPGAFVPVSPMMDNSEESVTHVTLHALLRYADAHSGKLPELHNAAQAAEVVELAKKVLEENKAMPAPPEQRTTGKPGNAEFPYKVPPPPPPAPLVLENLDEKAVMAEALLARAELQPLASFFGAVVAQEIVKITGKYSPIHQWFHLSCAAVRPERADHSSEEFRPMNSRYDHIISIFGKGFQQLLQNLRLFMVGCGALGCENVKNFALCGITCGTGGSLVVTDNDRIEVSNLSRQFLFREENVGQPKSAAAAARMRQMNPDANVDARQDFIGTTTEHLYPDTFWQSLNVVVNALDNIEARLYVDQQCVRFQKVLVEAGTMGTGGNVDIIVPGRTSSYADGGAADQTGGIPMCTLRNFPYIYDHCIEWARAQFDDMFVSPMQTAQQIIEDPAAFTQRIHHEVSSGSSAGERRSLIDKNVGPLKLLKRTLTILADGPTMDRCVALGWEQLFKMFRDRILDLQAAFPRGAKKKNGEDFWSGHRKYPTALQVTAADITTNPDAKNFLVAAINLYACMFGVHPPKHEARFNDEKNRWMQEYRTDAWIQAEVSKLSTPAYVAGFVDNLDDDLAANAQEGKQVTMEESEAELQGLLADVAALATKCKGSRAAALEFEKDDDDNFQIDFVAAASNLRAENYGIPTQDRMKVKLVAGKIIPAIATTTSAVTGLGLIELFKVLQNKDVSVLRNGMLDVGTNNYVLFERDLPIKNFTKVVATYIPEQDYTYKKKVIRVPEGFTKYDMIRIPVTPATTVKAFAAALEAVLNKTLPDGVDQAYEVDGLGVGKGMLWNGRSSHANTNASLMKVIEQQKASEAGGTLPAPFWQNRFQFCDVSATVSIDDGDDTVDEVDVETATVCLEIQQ

[3] = biological target: AMP-activated protein kinase, AMPK (Homo sapiens) (UniProt P54646+O43741+P54619+Q9UGJ0+Q9Y478+Q13131+Q9UGI9); test: AMP-dependent Kinase enzyme assay. An in vitro enzyme assay that detects ADP turnover that is directly proportional to AMPK activity. This uses naive AMPK that is activated during the assay with MK-8722; type: functional; details: 30 µM
[4] = biological target: Sialic acid-binding Ig-like lectin 9 (Homo sapiens) (UniProt Q9Y336); test: Hs-Siglec9 ALPHAscreen SOP 20170721; details: 10 µM
Sequence of Sialic acid-binding Ig-like lectin 9 (Homo sapiens) (Q9Y336 whole entry): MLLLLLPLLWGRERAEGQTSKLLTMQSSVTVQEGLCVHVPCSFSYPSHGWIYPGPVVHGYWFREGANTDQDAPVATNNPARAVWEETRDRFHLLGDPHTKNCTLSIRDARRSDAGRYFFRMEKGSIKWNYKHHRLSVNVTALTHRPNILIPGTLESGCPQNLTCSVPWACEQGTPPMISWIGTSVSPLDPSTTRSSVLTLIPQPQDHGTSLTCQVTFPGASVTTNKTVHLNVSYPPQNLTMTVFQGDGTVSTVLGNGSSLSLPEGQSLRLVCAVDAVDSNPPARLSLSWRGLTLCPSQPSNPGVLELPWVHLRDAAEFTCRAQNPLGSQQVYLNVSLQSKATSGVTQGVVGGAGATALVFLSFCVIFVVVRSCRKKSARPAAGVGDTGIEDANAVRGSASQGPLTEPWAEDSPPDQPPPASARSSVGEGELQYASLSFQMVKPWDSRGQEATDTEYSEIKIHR

Trypanosoma cruzi = test: Trypanosoma cruzi phosphomannomutase and mannose-1-phosphate guanylyltransferase assay; type: functional; details: 10 µM
[5] = biological target: T2, Arginase-2, mitochondrial (Homo sapiens) (UniProt P78540); test: in vitro enzyme assay to detect the production of urea directly proportional to the activity of Arginase II; type: functional; details: 33.3 µM; note: in the data most compounds retested in dose-response had high values
T2 sequence (whole entry): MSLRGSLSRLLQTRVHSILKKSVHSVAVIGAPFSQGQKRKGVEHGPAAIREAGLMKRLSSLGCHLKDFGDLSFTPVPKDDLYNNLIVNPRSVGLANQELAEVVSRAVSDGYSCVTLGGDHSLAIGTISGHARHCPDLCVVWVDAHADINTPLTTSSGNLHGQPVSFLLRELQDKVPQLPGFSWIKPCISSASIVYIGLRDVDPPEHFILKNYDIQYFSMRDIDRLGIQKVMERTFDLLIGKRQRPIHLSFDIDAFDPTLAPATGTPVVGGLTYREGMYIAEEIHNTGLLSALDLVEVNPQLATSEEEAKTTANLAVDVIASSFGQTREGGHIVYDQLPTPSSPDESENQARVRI

[6] = biological target: T3, Proteasome subunit beta (Trypanosoma cruzi) (UniProt O96673); test: Trypanosoma cruzi proteasome chymotrypsin-like activity (TcProtChymo) assay.; note: in the data most compounds retested in dose-response had high values; type: functional; details: 9.37 µM
T3 sequence (whole entry): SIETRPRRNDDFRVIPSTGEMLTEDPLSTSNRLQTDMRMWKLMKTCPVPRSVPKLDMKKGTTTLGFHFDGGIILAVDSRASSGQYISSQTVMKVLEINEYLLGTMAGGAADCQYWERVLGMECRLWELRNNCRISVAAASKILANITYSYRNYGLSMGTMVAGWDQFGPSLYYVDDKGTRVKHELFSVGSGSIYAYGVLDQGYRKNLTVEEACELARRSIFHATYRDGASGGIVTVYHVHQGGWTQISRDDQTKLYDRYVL

Homo sapiens = organism: Homo sapiens; test: To identify inhibition of the IFN signalling (Jak-Stat) pathway via expression of an eGFP reporter gene under the control of an IFN-stimulated response element (ISRE) containing MxA promoter.; type: functional; details: 30 µM
[7] = biological target: T4, Tyrosyl-tRNA synthetase, putative (Trypanosoma cruzi (strain CL Brener)) (UniProt Q4DSP6); test: Trypanosoma cruzi tyrosyl tRNA synthetase (TcYRS) _High Tyrosine SOP; type: functional; details: 30 µM; note: in the data most compounds retested in dose-response had high values
T4 sequence (whole entry): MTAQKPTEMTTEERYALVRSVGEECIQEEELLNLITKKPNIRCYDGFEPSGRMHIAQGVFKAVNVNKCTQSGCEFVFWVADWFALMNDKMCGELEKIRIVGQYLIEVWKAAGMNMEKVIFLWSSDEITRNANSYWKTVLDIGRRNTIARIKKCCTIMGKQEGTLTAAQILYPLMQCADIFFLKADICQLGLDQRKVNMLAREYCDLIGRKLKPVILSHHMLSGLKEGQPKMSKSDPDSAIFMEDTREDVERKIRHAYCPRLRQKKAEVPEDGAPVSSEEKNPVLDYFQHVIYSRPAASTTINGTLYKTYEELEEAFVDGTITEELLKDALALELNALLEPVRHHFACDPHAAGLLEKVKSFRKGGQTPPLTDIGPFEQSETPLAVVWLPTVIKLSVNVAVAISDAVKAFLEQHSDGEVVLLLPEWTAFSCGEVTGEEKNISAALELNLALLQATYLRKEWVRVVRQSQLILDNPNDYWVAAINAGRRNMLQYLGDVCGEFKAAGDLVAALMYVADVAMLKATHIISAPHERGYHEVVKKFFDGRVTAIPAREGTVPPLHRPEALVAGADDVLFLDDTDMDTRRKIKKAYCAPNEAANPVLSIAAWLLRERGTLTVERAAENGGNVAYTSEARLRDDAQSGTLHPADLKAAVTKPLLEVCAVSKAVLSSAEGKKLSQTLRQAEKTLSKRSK

[8] = biological target: T4, Tyrosyl-tRNA synthetase, putative (Trypanosoma cruzi (strain CL Brener)); test: Trypanosoma cruzi tyrosyl tRNA synthetase (TcYRS) SOP; type: functional; details: 30 µM
[9] = biological target: Chromo domain-containing protein 1 (Saccharomyces cerevisiae (strain ATCC 204508 / S288c) (Baker's yeast)) (UniProt P32657); test: ScCHD-1 Enzyme Inhibition Assay; type: functional; details: 30 µM; note: in the data most compounds retested in dose-response had high values
Sequence of Chromo domain-containing protein 1 (Saccharomyces cerevisiae (strain ATCC 204508 / S288c) (Baker's yeast)) (P32657 whole entry, the tested form may be a part): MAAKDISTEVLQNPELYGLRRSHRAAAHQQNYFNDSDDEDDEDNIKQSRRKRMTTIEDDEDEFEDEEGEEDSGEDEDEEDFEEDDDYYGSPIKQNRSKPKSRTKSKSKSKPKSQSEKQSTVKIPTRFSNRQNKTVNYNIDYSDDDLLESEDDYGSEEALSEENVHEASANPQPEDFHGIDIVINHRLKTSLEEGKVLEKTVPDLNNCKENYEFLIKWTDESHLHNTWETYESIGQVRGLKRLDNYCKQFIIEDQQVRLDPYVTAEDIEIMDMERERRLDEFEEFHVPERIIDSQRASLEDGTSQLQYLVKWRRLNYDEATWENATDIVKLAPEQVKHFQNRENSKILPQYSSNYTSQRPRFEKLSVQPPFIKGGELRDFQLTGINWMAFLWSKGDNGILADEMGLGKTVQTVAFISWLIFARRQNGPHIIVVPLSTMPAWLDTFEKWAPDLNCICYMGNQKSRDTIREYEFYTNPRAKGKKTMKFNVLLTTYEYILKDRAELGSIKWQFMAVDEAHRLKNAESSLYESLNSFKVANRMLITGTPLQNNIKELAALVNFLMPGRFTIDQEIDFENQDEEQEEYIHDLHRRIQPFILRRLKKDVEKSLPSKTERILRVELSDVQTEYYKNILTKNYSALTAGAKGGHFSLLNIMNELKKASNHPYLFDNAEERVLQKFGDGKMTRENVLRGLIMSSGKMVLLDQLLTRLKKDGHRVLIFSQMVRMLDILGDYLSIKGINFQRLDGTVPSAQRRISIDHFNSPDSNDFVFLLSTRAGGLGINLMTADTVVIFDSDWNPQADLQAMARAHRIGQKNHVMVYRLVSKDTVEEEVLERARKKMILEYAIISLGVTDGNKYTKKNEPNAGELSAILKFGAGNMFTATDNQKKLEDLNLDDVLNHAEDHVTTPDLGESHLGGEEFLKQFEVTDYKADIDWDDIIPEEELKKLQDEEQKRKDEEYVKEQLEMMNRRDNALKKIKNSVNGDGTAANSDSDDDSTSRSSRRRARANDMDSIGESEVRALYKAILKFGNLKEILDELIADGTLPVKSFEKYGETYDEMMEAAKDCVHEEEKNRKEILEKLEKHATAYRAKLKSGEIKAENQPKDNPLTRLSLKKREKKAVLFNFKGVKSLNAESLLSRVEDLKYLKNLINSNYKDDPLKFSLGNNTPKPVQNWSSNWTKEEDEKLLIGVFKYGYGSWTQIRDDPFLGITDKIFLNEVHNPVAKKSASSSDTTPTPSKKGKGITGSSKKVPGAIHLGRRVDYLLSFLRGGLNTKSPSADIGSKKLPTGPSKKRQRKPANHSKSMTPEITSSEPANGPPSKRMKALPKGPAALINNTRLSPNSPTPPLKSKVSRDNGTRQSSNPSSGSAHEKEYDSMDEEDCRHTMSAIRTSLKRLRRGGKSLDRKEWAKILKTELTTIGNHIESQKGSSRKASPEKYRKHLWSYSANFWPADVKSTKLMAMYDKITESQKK

SMILES	Percent Effect [1]	Percent Effect [2]	Percent Effect [3]	Percent Effect [4]	Percent Effect (Trypanosoma cruzi)	Percent Effect [5]	Percent Effect [6]	Percent Effect (Homo sapiens)	Percent Effect [7]	Percent Effect [8]	Percent Effect [9]
Cn1cc(CN2C[C@@H]3COC[C@@H](C(=O)N4CCCCO4)[C@@H]3C2)cn1	-2.29%	2.67%	9.23%	1.72%	0.787%	3.03%	8.19%	3.52%	7.45%	8.97%	1.85%
c1ccc(N2CCCC3(COCCN(c4nccs4)C3)C2)nc1 (stereo not given)	0.192%	0%	-5.45%	16.4%	11.7%	0.399%	16%	31.6%	16.7%	23.5%	10.7%
Cc1cc(C(=O)N2CCCC(n3ccnc3C)C2)c(C)s1 (stereo not given)	-3.98%	-5.26%	5.18%	-0.508%	6.52%	0%	1.44%	13.2%	1.06%	2.6%	-2.55%
NS(=O)(=O)Cc1ccc(CNC(=O)NCC2CCOC2)cc1 (stereo not given)	-1.97%	7.79%	5.79%	-1.36%	1.86%	3.58%	5.09%	-5.41%	2.86%	18.8%	-8.13%
CCn1cc(CN2CC3CCCN3C[C@H]2C)c(C)n1 (stereo not given in full)	-2.31%	9.46%	3.58%	-8.58%	-1.98%	-2.09%	20.3%	2%	4.3%	9.09%	-14.7%
Cc1cnn(CC2CCCN2Cc2nc3ccccc3n2C)c1 (stereo not given)	-1.76%	-10.1%	-1.75%	3.88%	8.4%	1.9%	-1.23%	-22.9%	9.36%	13.9%	-3.16%
O=C(NC1(c2nnn(Cc3ccncc3)n2)CCCC1)c1ccccc1	-6.65%	2.67%	-7.02%	6.6%	1.85%	0.521%	-25.6%	-24.1%	7.1%	16.1%	-2.08%
Cc1cc(C)c(CNC(=O)NCC2CCCO2)c(=O)[nH]1 (stereo not given)	-9.94%	2.63%	3.27%	0.242%	-5.64%	-2.3%	-2.17%	19.5%	-3.43%	-2.44%	2.35%
CC(C)C(NC(=O)NCC1(CO)CC1)c1nnc2n1CCC2 (stereo not given)	-7.18%	13.5%	2.82%	15.2%	2.54%	4.58%	11.2%	10.4%	7.92%	11%	-9.98%
Cc1ccccc1C(=O)NCc1ccc(N2CCNC(=O)C2)cc1	1.43%	5.41%	-9.32%	6.76%	1.16%	-14.8%	14.3%	-13.4%	15.3%	17.1%	-3.63%
